A short description of assay [1]: NCI Yeast Anticancer Drug Screen. Data for the rad50 strain (AID 155).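 Also: 0% = growth of vehicle-only cultures of the same strain.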 Conditions: S. cerevisiae rad50 strain growth inhibition; at 50.0 µM; hits give high values. The method in brief: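 Growth of the mutant yeast was measured after compound exposure and referenced to vehicle-treated cultures.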
Assay [2] is described as follows: NCI Yeast Anticancer Drug Screen. Data for the mec2-1 strain (AID 157). To be noted: S. cerevisiae mec2-1 strain, at 50.0 µM, hits give high values. In outline:
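Test agents were screened against the mec2-1 yeast strain, with defined DNA repair or cell cycle alteration. Growth was scored as inhibition against vehicle-only controls.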

Assay [3] is described as follows: NCI Yeast Anticancer Drug Screen. Data for the sgs1 mgt1 strain (AID 161).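 Also: 0% = growth of cultures given vehicle only.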 Conditions: S. cerevisiae sgs1 mgt1 strain, at 50.0 µM, hits give high values. The method in brief:
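Read-out: growth inhibition vs vehicle controls. Cells: mutant yeast strain deficient in DNA damage repair.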

Assay [4] is described as follows: NCI Yeast Anticancer Drug Screen. Data for the cln2 rad14 strain (AID 165).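 Also: 0% = growth equal to vehicle treated cultures.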 Conditions: S. cerevisiae cln2 rad14 strain, at 50.0 µM, hits give high values. The method in brief: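 Growth of compound-exposed yeast (cln2 rad14 genotype) measured and expressed as inhibition relative to vehicle.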
The nature of assay [5]: NCI Yeast Anticancer Drug Screen. Data for the bub3 strain (AID 167). Conditions: S. cerevisiae bub3 mutant strain, at 50.0 µM, hits give high values. The method in brief: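 Whole-cell yeast assay. The mutant strain was incubated with compounds, and growth inhibition was determined by comparison with vehicle-treated cells.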
A short description of assay [6]: NCI Yeast Anticancer Drug Screen. Data for the mlh1 rad18 strain (AID 175). To be noted: S. cerevisiae mlh1 rad18 strain growth inhibition; at 50.0 µM; hits give high values. The method in brief: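 In this whole-cell yeast screen, a strain with altered DNA damage repair is challenged with compound, and its growth is measured against matched vehicle-treated controls.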

Structures are written as SMILES. The panel holds about 79,000 compounds, 15% with a hit somewhere; the sample as a whole holds those more often. Unmarked numbers belong to inactive results. The source made the active and inactive calls. Rule as the data show it: active = growth inhibition above about 70%; inactive = the rest.

21 compounds from PubChem BioAssay (NCI) can be followed below.

As for `S=C(NCc1ccco1)Nc1ccccc1Cl`, the growth inhibition was 5.5% in assay [1]; -4.1% in assay [2]; 16.2% in assay [3]; 4.5% in assay [4]; 4.4% in assay [5]; 1.2% in assay [6].
Consider `C=C1C2C[C@@H]3OC4CC5O[C@]6(CC5OC4C(C)C3OC(=O)CC3CC[C@@H]4OC5C7OC8C[C@](CCC9CC(=C)[C@H](CCC(C[C@H]1C)O2)O9)(OC7C4O3)O[C@@H]85)C[C@@H]1O[C@@]2(CC(C)[C@@H]3OC(CC(=O)CCO)C(O)C[C@@H]3O2)CC(C)[C@@H]1O6` (stereo partly specified), for which the growth inhibition in assay [1] was 84.5% (active); in assay [2], 88.5% (active); in assay [3], 88.6% (active); in assay [4], 84.5% (active); in assay [5], 87.5% (active); in assay [6], 87.3% (active).
On to `CC(C)/C(Cl)=N\OC(=O)Nc1ccc(C#N)cc1`, for which the growth inhibition in assay [1] is -22.4%; in assay [2], 52%; in assay [3], 51.2%; in assay [4], 11%; in assay [5], 60.1%; in assay [6], 41%.
As to `CCOC(=O)N/N=C(\C)c1ccc(OC)cc1`, the growth inhibition in assay [1] is 17.8%; in assay [2], 21.9%; in assay [3], 20.1%; in assay [4], 11.3%; in assay [5], 34.9%; in assay [6], 19.1%.
As to `CNC(=O)OCCC(OC(=O)NC)C1CCC2C3CCC4CC(OC(=O)c5ccccc5)CCC4(C)C3CCC12C` (stereo unspecified), the growth inhibition in assay [1] was 37%; in assay [2], 1.7%; in assay [3], 4.9%; in assay [4], 23.3%; in assay [5] it was -4%; in assay [6], 8.8%.
With `CN1C(=O)C2C=CC1c1ccccc12` (stereo unspecified), the growth inhibition in assay [1] was -0.75%; in assay [2] it was -3.95%; in assay [3], -8.8%; in assay [4] it was -37%; in assay [5], -6.5%; in assay [6], 2.55%.
Take `C[n+]1ccccc1/C=C/c1ccc([N+](=O)[O-])cc1`: the growth inhibition is 9% in assay [1]; 5.8% in assay [2]; 13.2% in assay [3]; -10.3% in assay [4]; -1.8% in assay [5]; 6.3% in assay [6].
Turning to `N=C(N)n1ncc2c1CCC/C2=N/N=C(N)N`, the growth inhibition in assay [1] was 17.5%; in assay [2], 17.1%; in assay [3] it was 13.5%; in assay [4], 64.3%; in assay [5], 29.9%; in assay [6], 3.9%.
On to `O=c1[nH]c2c(Cl)cc(Cl)c(Cl)c2c2ccccc12`, for which the growth inhibition in assay [1] was -0.45%; in assay [2], 7.65%; in assay [3] it was 1.5%; in assay [4] it was -18.4%; in assay [5], 21.1%; in assay [6] it was 4.85%.
Consider `Cc1cc(=O)oc2c(C)c3oc4c(c3cc12)CN(C)CC4`, for which the growth inhibition in assay [1] was 26.9%; in assay [2], 10.9%; in assay [3], 25.4%; in assay [4], 20%; in assay [5] it was 13.9%; in assay [6] it was 25.8%.
On to `CCOC(=O)c1cnc(N)nc1N`, for which the growth inhibition in assay [1] is 6.35%; in assay [2], -16.1%; in assay [3], -6.3%; in assay [4], -88.3%; in assay [5] it was -8.3%; in assay [6] it was 24.1%.
For `COc1ccccc1N=Nc1c(-c2ccccc2)nn(C(N)=S)c1-c1ccccc1`, the growth inhibition in assay [1] is 35%; in assay [2] it was -5.75%; in assay [3] it was 19.4%; in assay [4], 12.2%; in assay [5], -0.05%; in assay [6] it was 6.6%.
Regarding `CC1CN=C(N(C(=O)Nc2ccc(Cl)c(Cl)c2)c2ccccc2)S1` (stereo unspecified), the growth inhibition in assay [1] is -47.3%; in assay [2], 3.6%; in assay [3], -5.7%; in assay [4], 23.8%; in assay [5] it was -2.55%; in assay [6], -3.3%.
For the compound `O=C(O)C1CSC2(CCCN(Cc3ccccc3)C2)N1` (stereo unspecified), the growth inhibition in assay [1] is -17.7%; in assay [2], -29.4%; in assay [3], -5.85%; in assay [4], -3.7%; in assay [5], -17.1%; in assay [6] it was 5.2%.
As to `COc1ccc(N2C(=O)C3C=CC(n4[nH]c(=O)n(Cc5ccccc5)c4=O)CC3C2=O)cc1` (stereo unspecified), the growth inhibition in assay [1] is 6.6%; in assay [2] it was 1.8%; in assay [3], -0.9%; in assay [4] it was -20.9%; in assay [5], 8.4%; in assay [6] it was -25.6%.
`C=CCc1cccc(C2N(Cc3ccc(OC)cc3OC)CCCN2Cc2ccc(OC)cc2OC)c1O`: the growth inhibition in assay [1] is 26.6%; in assay [2], 7%; in assay [3], -0.75%; in assay [4], 16.6%; in assay [5], -2.05%; in assay [6], 17.8%.
For the compound `Nc1cccc2ncccc12`, the growth inhibition was 0.6% in assay [1]; -9.95% in assay [2]; -13.5% in assay [3]; -30% in assay [4]; -1.95% in assay [5]; -19.9% in assay [6].
With `OCCN(CCO)c1ccc(-n2cnc3c(=S)nc[nH]c32)cc1`, the growth inhibition in assay [1] was -3.1%; in assay [2], -3%; in assay [3] it was 5.55%; in assay [4], -43.8%; in assay [5], 8.35%; in assay [6], -4.15%.
In the case of `Cc1ccc(N=Nc2ccc(N)cc2C)c(S(N)(=O)=O)c1`, the growth inhibition in assay [1] is 40.3%; in assay [2] it was 4.05%; in assay [3], 51.3%; in assay [4], 5.05%; in assay [5] it was 61.8%; in assay [6], 49%.
Regarding `C/C(=N/NC(N)=O)C1CCC(C)CC1` (stereo unspecified), the growth inhibition in assay [1] was 39%; in assay [2] it was 31.8%; in assay [3], 21.9%; in assay [4], 12.3%; in assay [5], 8.2%; in assay [6], 31%.
In the case of `O=C1C(=O)c2ccccc2C(O)=C1Cc1ccccc1`, the growth inhibition is -15.2% in assay [1]; 13.8% in assay [2]; -11.9% in assay [3]; 7.5% in assay [4]; -36.8% in assay [5]; 1.85% in assay [6].
